Measurements reported in ChEMBL document CHEMBL4513216, “Probing the Open Global Health Chemical Diversity Library for Multistage-Active Starting Points for Next-Generation Antimalarials” (ACS Infect Dis, 2020).
Screen size: about 69,000 compounds; about 8,600 (12%) showed an effect of 50% or more. For the sample, strong results were picked, then their nearest neighbours and some compounds at random.

tested on: Plasmodium berghei; experiment: Screen against P. berghei liver stage (PbLuc), transformed with Luciferase, at 10uM; format: functional, HepG2; conditions: tested at 10 uM

Row | Compound | INHIBITION [%]
1 | Cc1cccc(-c2nccnc2C2CCN(C)CC2)c1C | 54.5
2 | Cc1nc(C)n(CCCNc2ncnc3onc(C)c23)n1 | 19.2
3 | Cn1cccc1C(=O)N1CCC2(CCN(C(=O)c3cccnc3)C2)CC1 | 37.6
4 | Cc1cnn(CCNCc2csc(-c3ccc(C)o3)n2)c1 | 15.3
5 | NC(=O)c1ccc(N2CCCCC2)c(NC(=O)c2cc(Br)ccc2F)c1 | 86.8
6 | Cc1n[nH]c(C)c1CCC(=O)NCC1COc2ccccc2C1 (stereo not drawn) | 52.6
7 | O=C(Cc1ccsc1)N1CCC(Cn2cc(CCO)nn2)CC1 | 57.1
8 | Cc1ccc(-n2ncc3c2CCCC3N)cc1C (stereo not drawn) | 33.7
9 | CCOCCC(=O)Nc1cccc(Cl)c1C(N)=O | -39.2
10 | Cn1cc(CN2CC[C@H]3C[C@H](c4nc(C5CC5)cs4)O[C@@H]3C2)cn1 | 41.8
11 | O=C(Nc1cc(Cl)ccc1N1CCCCC1)c1ccccn1 | 56.3
12 | O=C(c1ncccn1)N1CCC2(CC1)COC(COc1ccccn1)C2 (stereo not drawn) | 12.6
13 | Cc1nn(C)c(C)c1C(=O)NC(C)CC(=O)c1cccs1 (stereo not drawn) | 61.4
14 | N#Cc1ccc(NCc2cccnc2N2CCC(C(N)=O)CC2)cn1 | 57.3
15 | CNCc1ccc(Oc2cncc(C)n2)cc1 | -1.84
16 | COC(=O)CCSc1nncn1-c1ccc(OC)nc1 | 22.6
17 | CCn1cnnc1CNC(=O)N1CCN(c2ccccc2O)CC1 | 36.1
18 | CCN1CCN(C2CCN(CC(=O)NCC(F)(F)F)CC2)C1=O | -3.2
19 | CCc1nc(C2CCCN2CC(=O)N2CCCc3ccccc32)no1 (stereo not drawn) | 15.3
20 | COCC1CCCN(c2cncc(OCc3ccccc3)n2)C1 (stereo not drawn) | 26.5
21 | COCCNC(=O)Nc1ccc(-n2cncn2)c(C(F)(F)F)c1 | 21.8
22 | CC(C)c1noc(CCCC(=O)NCCOc2ccccc2)n1 | 46.4

Row | Compound | INHIBITION [%]
23 | CCCc1nc2c(c(C)c(C)n2CCN(C)C)c(N)c1CC | 43.8
24 | CN(C)C(CNC(=O)NCCc1cccc(O)c1)c1ccco1 (stereo not drawn) | 41.4
25 | COc1cccc(Cn2c(C3CCNCC3)cc3cccnc32)c1 | 10.82
26 | O=C(CC1CC1)N1CCC2(CC1)CN(c1ncc(F)cn1)CCO2 | 35.7
27 | CCCS(=O)(=O)N1Cc2ccnn2CC(c2nc(C)no2)C1 (stereo not drawn) | 28.2
28 | CCNc1nnc(SCC(=O)N2CCN(Cc3ccc(Cl)s3)CC2)s1 | 40.5
29 | CCn1cc(CN2CCC(c3[nH]ncc3S(C)(=O)=O)C2)cn1 (stereo not drawn) | 41.2
30 | Cn1cc(C(=O)N2CCCC(Cc3cccc4ncccc34)C2)cn1 (stereo not drawn) | 85.7
31 | Cc1cnn(C2CN(CC(=O)NCCc3ccsc3)C2)c1 | 22.3
32 | O=C(c1ccc2nccnc2c1)N1CCN(CCO)[C@@H]2CS(=O)(=O)C[C@@H]21 | 41.5
33 | CC(=O)N1CCc2[nH]cnc2C12CCN(C(=O)Cc1ccccn1)CC2 | 8.31
34 | Cc1oc2c(c1C(=O)N1C[C@H](O)[C@]3(CCCO3)C1)CCCC2 | 3.95
35 | CC(=O)N1CCN(Cc2ccco2)CC2(CC(=O)N(C)C2)C1 (stereo not drawn) | 19.8
36 | CCc1ccc(C(=O)N2CCCN(Cc3nccn3CC)CC2)s1 | 8.47
37 | O=C(NC1CCCC1)[C@H]1CC[C@@H]2[C@@H](CCN2c2ncc(F)cn2)O1 | -9.54
38 | Cc1ccc(CN2CCC3(CC(C(=O)NCC4CC4)=NO3)C2)cc1C (stereo not drawn) | 31.2
39 | CC(C)N1CCC2(CCCN(Cc3ccc(F)cc3)C2=O)C1 (stereo not drawn) | 70.4
40 | CN1CCC(CNC(=O)CCSc2ccc3c(c2)OCCO3)C1 (stereo not drawn) | 28.5
41 | COc1ccccc1OC1(C(=O)O)CCN(c2nccnc2C)CC1 | 8.47
42 | O=C1NCCN1C1CCN(Cc2ccccn2)CC1 | -14.2
43 | O=C(c1ccncc1)N1CC[C@@H]2CN(C3CCOCC3)CCO[C@@H]2C1 | 23.1
44 | Cc1ccsc1CNC(=O)N(C)Cc1cnn(C)c1 | -14.86

Row | Compound | INHIBITION [%]
45 | CN(C)C(=O)[C@H]1CO[C@H]2CCN(c3ncc(F)cn3)C[C@H]2C1 | 34.2
46 | CN(Cc1cccs1)C(=O)CS(=O)(=O)Cc1ccc(Cl)c(Cl)c1 | 62.2
47 | Cc1ccc(CN2Cc3nnn(C)c3C(COCC(=O)N(C)C)C2)s1 (stereo not drawn) | 42.1
48 | COc1cc(OC)cc(C2(O)CCN(Cc3ncc(C)o3)CC2)c1 | 50.9
49 | CCc1ncc2c(n1)CN(CCCc1nc3ccccc3o1)CC2 | 38.5
50 | Cn1c(CCC(=O)N2CCC3(CCCO3)CC2)nc2cccnc21 | 27.4
51 | CN(C)c1cc(CNC(=O)NCC2(C)CCCS2)ccn1 (stereo not drawn) | -15.5
52 | O=C(CNC(=O)c1ccc2c(c1)CCC2)NCCNc1ncccn1 | -24.3
53 | Cc1c(Cn2c(=O)cnc3ccccc32)cnn1C | 34
54 | CC(C)c1ccc(CN2CCC3(CCCN(c4nncs4)C3)C2)cc1 (stereo not drawn) | 60.4
55 | O=C(Cc1ccccn1)N1CCCC(c2nccn2CC2CCC2)C1 (stereo not drawn) | 10.7
56 | C=C(C)CN1CCCC1c1nc(Cc2ccc(F)cc2)no1 (stereo not drawn) | 61.1
57 | Cc1cc(C)c2c(NCc3nncn3C3CCCCC3)ncnc2n1 | -41.4
58 | CN(Cc1n[nH]c2c1CCCC2)C(=O)c1cccc(CCC(C)(C)O)c1 | 48.5
59 | O=c1[nH]c(-c2ccncc2)ncc1-c1ccnc(N2CCOCC2)n1 | 18.9
60 | C[C@@H]1CN(C(=O)[C@H]2CCCO2)C[C@]12CCN(c1ccsc1)C2=O | 49.7
61 | COc1ccccc1CC(=O)NS(=O)(=O)c1ccc(C#N)cc1 | 15.6
62 | O=C(CCc1cc2n(n1)CCCNC2)NCCCSC1CCCCC1 | 40.3
63 | c1ccc(CN2CCC3(CC2)CC(Nc2nccs2)CO3)nc1 (stereo not drawn) | 53.2
64 | CCOc1ccc(C#N)cc1NCC(=O)NC1(C#N)CCCC1 | -2.53
65 | COc1cc(/C=C/c2ncc(C(=O)O)s2)cc(Cl)c1OC | 41.5
66 | CN(C)C(=O)N1Cc2nnn(C)c2C(COCC2CC2)C1 (stereo not drawn) | 41.8

Row | Compound | INHIBITION [%]
67 | O=C1O[C@@H]2CN(C3CCOCC3)C[C@@H]2N1CCCc1ccc(F)cc1 | 33
68 | O=C(CCN1CCCC(CC2CC2)(C(=O)O)C1)NC1CCCC1 (stereo not drawn) | 60.7
69 | O=c1[nH]cnc2[nH]c(N3CCOCC3)nc12 | 31.8
70 | CCc1c(C)sc2c1c(N)nc(=O)n2CCN1CCOCC1 | -39.7
71 | Cc1cc(CN2CCOC(CNc3cccnn3)C2)on1 (stereo not drawn) | 2.3
72 | CCOc1nnc(CN2CCC(c3cc4ccccc4[nH]3)CC2)s1 | -14.2
73 | CN1CCCN(c2cnn(Cc3ccncc3)c(=O)c2)CC1 | 54.8
74 | Cc1ccc(CN2CCC3(CC2)CCN(Cc2ccco2)CC3)cc1 | -13.7
75 | CC1CN(Cc2nccn2C)CCN1c1ccc2nncn2n1 (stereo not drawn) | 57.4
76 | COc1ccc(S(=O)(=O)Nc2cccnc2-n2cncn2)cc1C | 1.56
77 | CC[C@@H]1N(CC2CCC2)CCC[C@]12CCC(=O)N2Cc1ccncc1 | -8.51
78 | Cc1ccc(C(=O)NCc2cccnc2-n2cncn2)cc1S(C)(=O)=O | 17.2
79 | Cc1nc(CN2CCc3nc(NC(C)C)nc(C)c3C2)cs1 | 46.7
80 | CCN(c1cccc(F)c1)S(=O)(=O)c1cc(C(=O)O)cc2c1CCC2 | 38.6
81 | Cc1cnc(C(=O)N2CCCN(c3nc(C)cs3)CC2)cn1 | -5.25
82 | CC(NC(=O)NCCN1CCCC1)c1nncn1C (stereo not drawn) | 56.4
83 | COCCNc1nnc(S(=O)(=O)CCC(C)(C)C#N)s1 | 52.1
84 | CCC(=O)NCCCn1c(-c2cccnc2C)cc2cccnc21 | 10.9
85 | O=C(c1ccsc1)N1CC[C@@H](N2CCOCC2)[C@@H]1Cc1ccccc1 | -2.72
86 | CC(C)S(=O)(=O)NCc1cccnc1Oc1ccc(F)cc1F | 56.3
87 | O=C(C1CCOCC1)N1CCO[C@@H]2[C@@H](OCc3ccncc3)CC[C@@H]21 | 23.6
88 | CC(C)Oc1ccc(CC2=N[C@](C)(CO)CO2)cc1 | 16

Row | Compound | INHIBITION [%]
89 | Cc1ccc(C(=O)N2CCC3(CC2)CN(CCN(C)C)C(=O)O3)c(F)c1 | 42.1
90 | O=C(O)COc1ccc(CN2CCCC(Cc3cccnc3)C2)cc1 (stereo not drawn) | 1.62
91 | CN(C)C(=O)N[C@@H]1CN(Cc2ccc3c(c2)OCO3)[C@@H]2CCCO[C@@H]21 | -15.5
92 | CN(C)CCN1CC(C(=O)NCc2cn3cccnc3n2)CC1=O (stereo not drawn) | 23.9
93 | COCCN(C)C[C@H]1C[C@@H](CO)CN(C(=O)c2ccn(C)c(=O)c2)C1 | 35.5
94 | Cc1noc(CCCC(=O)NC(C)c2ccc(Cl)s2)n1 (stereo not drawn) | -2.95
95 | O=C(NCC1CCN(c2ccncc2)CC1)C(O)c1ccccc1 (stereo not drawn) | 36.4
96 | CN(C)CCN(CC1CCCO1)C(=O)Cc1cn2ccccc2n1 (stereo not drawn) | 28.7
97 | CCc1ocnc1C(=O)N1CCC2(CCCN(CC(C)(C)C)C2=O)C1 (stereo not drawn) | 32.2
98 | c1csc(CN2CCOCC3(CCN(C4CCOCC4)C3)C2)c1 (stereo not drawn) | 11.6
99 | O=C(c1cc[nH]n1)N1CCC(c2cc(Nc3ccccn3)n[nH]2)CC1 | -3.31
100 | Cc1ccccc1C(C(=O)NCCS(C)(=O)=O)N(C)C (stereo not drawn) | 22.6
101 | Cc1oncc1C(=O)N1CCC2(CC1)C(c1cnn(C)c1)CC(=O)N2C (stereo not drawn) | -15.5
102 | CN(Cc1ccncn1)C(=O)C1(Oc2ccc(Cl)cc2)CCNCC1 | 53.3
103 | Cc1cc(C)c(CNC(=O)N2CCCC2c2cccc(F)c2)c(=O)[nH]1 (stereo not drawn) | 27.8
104 | Cc1c(C(=O)NS(=O)(=O)c2ccsc2)cnn1CC(C)C | 53.8
105 | COc1ccc(C(=O)NC(CC(=O)O)c2cccs2)c(OC)c1 (stereo not drawn) | -5.25
106 | CNc1cccc(CC2COCCN(C(=O)c3cnn(C)c3)C2)n1 (stereo not drawn) | 27.15
107 | CCN1CC2(CCN(C(=O)C(C)Oc3cccc(Cl)c3)CC2)OC1=O (stereo not drawn) | 14.9
108 | CCOc1cc(C)nc(N2CCN(C(=O)c3cc[nH]n3)CC2)n1 | 40
